Most compounds without a hit are left out; they make up all but 3.7% or so of the library.
Kir21 inh – blocks the mouse Kir2.1 inward-rectifier potassium channel | P35561 | HEK293-Kir2.1, FluxOR thallium flux fluorescence; hits give low values | B-score at 10 µM | 310,000 tested, 0.85% active | AID 1672;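 active = fluorescence ratio B-score at or below minus 3 SD of library scores, with starting-brightness B-score within 2 SD, cut at about -4.2 in these data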;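 also: channel flux triggered by added potassium and thallium sulfate stimulus; B-score of peak minus minimum fluorescence over baseline after thallium stimulus; more negative B-score means stronger Kir2.1 block with less thallium influx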
TMEM16A inh – mouse TMEM16A channel inhibition, primary screen. Q8BHY3. HEK293 TMEM16A/YFP iodide influx fluorescence, ionomycin. normalized B-score (activity score, 25-100; higher = stronger inhibition) at 10 µM. 310,000 tested, 1.2% active;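 active = ratio plate-corrected score three or more library SD toward inhibition, starting fluorescence score within five deviations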;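 also: score derived from kinetic fluorescence span divided by baseline fluorescence per well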
ANO1 activ – activators or potentiators of mouse TMEM16A chloride channel | HEK293 TMEM16A/YFP-H148Q/I152L, iodide quench fluorescence; hits give low values | Q8BHY3 | B-score at 10 µM | 340,000 tested, 0.3% active;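 active = fluorescence-ratio B-score plate-corrected deviation score at least 3 library SD below zero, with starting fluorescence score within 5 deviations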;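 also: channel opened by trigger with iodide after compound preincubation; score built on the fluorescence ratio of max minus min over baseline; more negative score means more quench and so TMEM16A activation or potentiation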
CHT allo act – allosteric activators of human choline transporter CHT; Q9GZV3; CHT-expressing cells, membrane potential dye, choline EC20; hits give high values; LV-AA mutant CHT in HEK293 cells; B-score at 10 µM; 310,000 tested, 0.49% active; AID 488977;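 active = initial fluorescence not abnormally high and integrated response B-score, plate-corrected, over 3 SD above library mean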
Target sequence (Q9GZV3 whole entry, looked up): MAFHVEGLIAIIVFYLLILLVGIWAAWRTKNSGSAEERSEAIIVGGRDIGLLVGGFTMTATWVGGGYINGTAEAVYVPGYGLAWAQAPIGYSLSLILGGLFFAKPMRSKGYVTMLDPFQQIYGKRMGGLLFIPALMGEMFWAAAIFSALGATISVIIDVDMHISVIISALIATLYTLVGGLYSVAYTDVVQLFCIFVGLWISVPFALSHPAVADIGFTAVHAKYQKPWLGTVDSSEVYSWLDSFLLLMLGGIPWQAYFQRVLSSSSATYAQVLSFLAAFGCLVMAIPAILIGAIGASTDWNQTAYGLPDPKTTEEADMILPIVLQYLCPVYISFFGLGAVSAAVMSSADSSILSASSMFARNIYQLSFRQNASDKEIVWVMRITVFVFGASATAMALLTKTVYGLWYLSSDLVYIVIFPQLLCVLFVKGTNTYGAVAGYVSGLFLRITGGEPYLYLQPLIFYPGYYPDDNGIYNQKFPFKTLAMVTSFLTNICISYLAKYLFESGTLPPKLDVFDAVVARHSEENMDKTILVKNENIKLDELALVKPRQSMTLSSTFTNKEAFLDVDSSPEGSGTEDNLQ
GPR7 antagonist – blocks human GPR7 receptor signaling | inhibition, % at 4.4 µM | GPR7-expressing cells, fluorescence antagonist assay | P48145 | 290,000 tested, 1.1% active; in the data active = inhibition above about 16%, passing the limit was not always enough;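 also: cells stimulated with the agonist NPW; 0% = agonist with vehicle and 100% = vehicle without agonist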
CHT block – inhibits the human high affinity choline transporter | 310,000 tested, 0.86% active | B-score at 10 µM | AID 488975 | CHT-expressing cells, membrane potential dye, choline response; hits give low values;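 active = B-score over 3 SD under the library average, and starting fluorescence ratio not unusually high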;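 also: choline stimulus applied at its EC90 after an EC20 pre-addition; B-score computed on integrated fluorescence ratio after choline addition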
CHT act confirm – human CHT activation, confirmatory screen. shares compounds with CHT allo act. CHT-expressing cells, membrane potential dye fluorescence (FDSS); % of choline EC20–EC90 response window; HEK293 expressing CHT LV-AA mutant; choline added at its EC20. activation, % at 10 µM. 2,500 tested, 91% active. AID 504833;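 active = primary screen active, with duplicate mean activation above negative control mean plus 3 SD, cut at about 11% in these data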
HEK293 MP dye – CHT activator counter-screen hit in parental HEK293 cells. shares compounds with CHT allo act. membrane potential dye fluorescence (FDSS); measured after EC20 choline addition. ratio readout change at 10 µM, hits read low. 2,500 tested, 62% active;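 active = duplicate-averaged ratio beyond 3 SD from buffer wells, up or down, though filed actives are nearly all decreases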
The depositor's hits bear a star.

`Cc1cc(C)n(CCN(C)C(=O)C2CCC(=O)N(CCc3cccc(F)c3)C2)n1` (stereo unspecified) gave Kir21 inh 0.39, TMEM16A inh inactive, ANO1 activ inactive, CHT allo act inactive, GPR7 antagonist -15 and CHT block inactive.
CC(C)(C)c1ccc(C(=O)N2CCC(=O)N(C(COCc3ccccc3)Cc3ccccc3)CC2)cc1 (stereo unspecified) was read as Kir21 inh -2.8, TMEM16A inh inactive, ANO1 activ inactive, CHT allo act inactive, GPR7 antagonist 9, CHT block inactive, CHT act confirm 3 and HEK293 MP dye inactive.
`O=C(Nc1nc2ccccc2n1CCN1CCCCC1)c1ccco1` gave Kir21 inh -0.86, TMEM16A inh inactive, ANO1 activ inactive, CHT allo act 8.1*, GPR7 antagonist -6, CHT block inactive, CHT act confirm 29* and HEK293 MP dye -41*.
For Cc1ccc2nc(Cl)c(/C=N/n3c(C)nnc3C)cc2c1 the results were Kir21 inh -0.48, TMEM16A inh inactive, ANO1 activ inactive, CHT allo act 8*, GPR7 antagonist 0, CHT block inactive, CHT act confirm 43* and HEK293 MP dye -54*.
COc1ccc(N(CC(=O)Nc2ccc(C)cn2)S(=O)(=O)c2c(C)noc2C)cc1 was read as Kir21 inh -1.3, TMEM16A inh inactive, ANO1 activ inactive, CHT allo act 6.6*, GPR7 antagonist 1, CHT block inactive, CHT act confirm 7 and HEK293 MP dye inactive.
For Cc1ccc(C(C2=C(O)CC(C)(C)CC2=O)C2C(=O)CC(C)(C)CC2=O)s1 (stereo unspecified) the results were Kir21 inh -0.03, TMEM16A inh inactive, ANO1 activ inactive, CHT allo act inactive, GPR7 antagonist -13 and CHT block inactive.
For COc1ccc(S(=O)(=O)N2CCCOC2CNC(=O)C(=O)NC2CCCC2)cc1 (stereo unspecified) the results were Kir21 inh -0.61, TMEM16A inh inactive, ANO1 activ inactive, CHT allo act inactive, GPR7 antagonist -1 and CHT block inactive.
CCCCC1(C)OC(=O)C(=Cc2c[nH]c3ccccc23)C(=O)O1 (stereo unspecified) was read as Kir21 inh 0.12, TMEM16A inh inactive, ANO1 activ inactive, CHT allo act inactive, GPR7 antagonist -2 and CHT block inactive.
`CC1(C)C(=O)Nc2ccccc2N1C(=O)COC(=O)c1ccc(Cl)c(S(=O)(=O)NCc2ccccc2)c1` gave Kir21 inh -1.5, TMEM16A inh inactive, ANO1 activ inactive, CHT allo act inactive, GPR7 antagonist 0, CHT block inactive, CHT act confirm 12* and HEK293 MP dye inactive.
For CCC(=O)c1ccc(OCC(O)CNC2CCCC2)cc1 (stereo unspecified) the results were Kir21 inh -0.07, TMEM16A inh inactive, ANO1 activ inactive, CHT allo act inactive, GPR7 antagonist -18 and CHT block inactive.
For CCn1cc(C(=O)OCc2ccc(F)cc2)c(=O)c2ccc(C)nc21 the results were Kir21 inh 0.64, TMEM16A inh inactive, ANO1 activ inactive, CHT allo act 8*, GPR7 antagonist -19, CHT block inactive, CHT act confirm 56* and HEK293 MP dye -87*.
CCOC(=O)c1c(NC(=O)COc2cccc3c2CCN(C)C3=O)sc2c1CCC2 was read as Kir21 inh 0.01, TMEM16A inh inactive, ANO1 activ inactive, CHT allo act inactive, GPR7 antagonist -16, CHT block inactive, CHT act confirm 25* and HEK293 MP dye inactive.
For Cc1ccc(S(=O)(=O)N2CCCC2CNC(=O)C(=O)Nc2ccc(F)cc2)cc1 (stereo unspecified) the results were Kir21 inh -0.73, TMEM16A inh inactive, ANO1 activ inactive, CHT allo act inactive and CHT block inactive.
COc1ccccc1C1CCCN1Cc1nc(-c2ccc(C)s2)oc1C (stereo unspecified) was read as Kir21 inh -1.2, TMEM16A inh inactive, ANO1 activ inactive, CHT allo act inactive, GPR7 antagonist -4 and CHT block inactive.
`CCn1cnc2cc(NCc3ccncc3)ccc21` gave Kir21 inh 0.22, TMEM16A inh inactive, ANO1 activ inactive, CHT allo act inactive, GPR7 antagonist -11, CHT block inactive, CHT act confirm 49* and HEK293 MP dye -38*.
CN1CCN(c2ccc([N+](=O)[O-])cc2NC(=O)c2cccs2)CC1 was read as Kir21 inh -1.2, TMEM16A inh inactive, ANO1 activ inactive, CHT allo act 6.6*, GPR7 antagonist -9, CHT block inactive, CHT act confirm 52* and HEK293 MP dye -82*.
For CN1CCN(CCCN2c3ccccc3Sc3ccc(S(=O)(=O)N(C)C)cc32)CC1 the results were TMEM16A inh inactive, ANO1 activ inactive, CHT allo act inactive, CHT block inactive, CHT act confirm 16* and HEK293 MP dye -30*.
`CCOC(=O)c1cnc2ccc(OCC)cc2c1N(C)Cc1ccccc1` gave Kir21 inh -1.7, TMEM16A inh inactive, ANO1 activ inactive, CHT allo act 9.6*, GPR7 antagonist 4, CHT block inactive, CHT act confirm 41* and HEK293 MP dye inactive.
`Cc1cc(=S)n(-c2ccccc2)n1C` gave Kir21 inh -0.11, TMEM16A inh inactive, ANO1 activ inactive, CHT allo act 7*, GPR7 antagonist -6, CHT block inactive, CHT act confirm 8 and HEK293 MP dye inactive.
`COc1cc(-c2noc(C)c2C(=O)NCCCN2CCOCC2)cc(OC)c1OC` gave ANO1 activ inactive.
Screening Cc1c(N(C)C)nc2ccccc2c1N returned Kir21 inh 0.13, TMEM16A inh inactive, ANO1 activ inactive, CHT allo act 7*, GPR7 antagonist 21, CHT block inactive, CHT act confirm 53* and HEK293 MP dye -58*.
Screening Cc1cccc(-c2cc3nc(C)cc(NCCCn4ccnc4)n3n2)c1 returned Kir21 inh -2.7, TMEM16A inh inactive, ANO1 activ inactive, CHT allo act 9.6*, GPR7 antagonist 0, CHT block inactive, CHT act confirm 51* and HEK293 MP dye -59*.

Source: PubChem BioAssay (several laboratories)
